Measured values from PubChem BioAssay AID953 (National Center for Advancing Translational Sciences (NCATS), 2007).
This is one part of the list. Inconclusive results are not listed. A number with no mark means an inactive call. The call rests on the fitted dose curve; in most records, active means well fitted curve in the direction sought with a large enough effect; inconclusive means small, poorly fitted or top-dose-only effect, or effect the other way, or another doubt; inactive means no such curve, though single readings can be large or run the other way.

experiment: Confirmation Concentration-Response Assay for Agonists of the Thyroid Stimulating Hormone Receptor: Activators of Intracellular cAMP Concentrations in Parental HEK 293; settings: parental HEK293 CNG biosensor, cAMP membrane potential fluorescence; series mostly up to 32.9 µM; activity change, negative = inhibition: at the top concentration
From the text: NIH Chemical Genomics Center [NCGC] NIH Molecular Libraries Screening Centers Network [MLSCN] MLSCN Grant: 1 X01 MH080680-01 PI Name: Dr. Marvin Gershengorn NCGC Assay Overview: This cell based assay utilized a cyclic nucleotide gated ion channel (CNG) as a biosensor for cAMP induction. HEK 293 cells stably expressing the modified CNG were purchased from BD biosciences (http://www.atto.com/products/actone/features_benefits.shtml) . Stimulation of cAMP production causes the CNG to open and subsequent membrane depolarization to occur. A fluorescent membrane potential dye (BD biosciences) was utilized to detect cAMP stimulation in cells. The cells were maintained in DMEM medium (Invitrogen) containing 10 % FBS (Hyclone), 100 units/ml Penicillin, 100 ug/ml Streptomycin (Invitrogen), and 250 ug/ml Geneticin (Invitrogen) and 1 ug/ml Puromycin (Invitrogen) at 37C in 5% CO2. This assay was used as a counterscreen to "Confirmation Concentration-Response Assay for Agonists of the Thyroid Stimulating Hormone Receptor", to control for compounds signaling through endogenous receptors and other targets of HEK 293 cells.
NCGC Assay Protocol Summary: High Throughput Screening. Freshly passaged cells were dispensed into 1536-well assay plates at 4 ul/well in DMEM containing phenol red (Invitrogen), 10% FCS (Hyclone), and 100 units/ml Penicillin, 100 ug/ml Streptomycin (Invitrogen) and incubated at 37 C with 5% CO2 for 20 to 36 hrs before the robotic screening. The screen was initiated by addition of 4 ul/well membrane potential dye containing 100 uM RO 20-1724 (Sigma Aldrich), followed by 60 min incubation at room temperature to allow for dye equilibration across the cell membrane. 23 nl/well compound or control was then added to the assay plates, which were incubated for additional 30 min before reading a Envision fluorescence plate reader (Perkin Elmer) in bottom-read mode for fluorescence intensity (emission at 590 nm). Keywords: cAMP, CNG Ion Channel, quantitative high throughput screening, qHTS, HTS, probe identification, CNG, cAMP, cyclic nucleotide gated ion channel PubChem

Row | Compound | activity change, negative = inhibition
1 | O=C(CN1C(=O)NC2(CCCCC2)C1=O)NCCC1=CCCCC1 | -9.98%
2 | C=CCn1c(COc2ccccc2F)nnc1SCC(=O)N1CC(=O)Nc2ccccc21 | -6.56% [at 25.6 µM]
3 | O=C(COC(=O)C12CC3CC(CC(C3)C1)C2)NCc1ccco1 | -5.29%
4 | CCOC(=O)CSc1nnc(NC(=O)c2cccc(S(=O)(=O)N3CCCCC3)c2)s1 | -6.14% [at 25.6 µM]
5 | Cc1ccc(Nc2nc(CSc3nnnn3-c3ccccc3)cc(=O)[nH]2)cc1 | -123% [at 25.6 µM]
6 | CCOC(=O)c1cnc(-n2nc(C)cc2C)nc1-n1nc(C)cc1C | -6.3%
